Holding throughout (set-up): scale not given: direction of the effect not stated beside the values
For experiment [1], the target named is Protein translocase subunit SecA (Escherichia coli (strain K12)) (UniProt P10408). Nature of the experiment: Assay to Identify E. coli SecA ATPase Inhibitors. It is filed as functional. The note with it: 30 µM.
In experiment [2] the target is T1, Ubiquitin-activating enzyme e1, putative (Leishmania donovani (strain BPK282A1)) (UniProt E9BSI1).
T1 sequence (whole entry): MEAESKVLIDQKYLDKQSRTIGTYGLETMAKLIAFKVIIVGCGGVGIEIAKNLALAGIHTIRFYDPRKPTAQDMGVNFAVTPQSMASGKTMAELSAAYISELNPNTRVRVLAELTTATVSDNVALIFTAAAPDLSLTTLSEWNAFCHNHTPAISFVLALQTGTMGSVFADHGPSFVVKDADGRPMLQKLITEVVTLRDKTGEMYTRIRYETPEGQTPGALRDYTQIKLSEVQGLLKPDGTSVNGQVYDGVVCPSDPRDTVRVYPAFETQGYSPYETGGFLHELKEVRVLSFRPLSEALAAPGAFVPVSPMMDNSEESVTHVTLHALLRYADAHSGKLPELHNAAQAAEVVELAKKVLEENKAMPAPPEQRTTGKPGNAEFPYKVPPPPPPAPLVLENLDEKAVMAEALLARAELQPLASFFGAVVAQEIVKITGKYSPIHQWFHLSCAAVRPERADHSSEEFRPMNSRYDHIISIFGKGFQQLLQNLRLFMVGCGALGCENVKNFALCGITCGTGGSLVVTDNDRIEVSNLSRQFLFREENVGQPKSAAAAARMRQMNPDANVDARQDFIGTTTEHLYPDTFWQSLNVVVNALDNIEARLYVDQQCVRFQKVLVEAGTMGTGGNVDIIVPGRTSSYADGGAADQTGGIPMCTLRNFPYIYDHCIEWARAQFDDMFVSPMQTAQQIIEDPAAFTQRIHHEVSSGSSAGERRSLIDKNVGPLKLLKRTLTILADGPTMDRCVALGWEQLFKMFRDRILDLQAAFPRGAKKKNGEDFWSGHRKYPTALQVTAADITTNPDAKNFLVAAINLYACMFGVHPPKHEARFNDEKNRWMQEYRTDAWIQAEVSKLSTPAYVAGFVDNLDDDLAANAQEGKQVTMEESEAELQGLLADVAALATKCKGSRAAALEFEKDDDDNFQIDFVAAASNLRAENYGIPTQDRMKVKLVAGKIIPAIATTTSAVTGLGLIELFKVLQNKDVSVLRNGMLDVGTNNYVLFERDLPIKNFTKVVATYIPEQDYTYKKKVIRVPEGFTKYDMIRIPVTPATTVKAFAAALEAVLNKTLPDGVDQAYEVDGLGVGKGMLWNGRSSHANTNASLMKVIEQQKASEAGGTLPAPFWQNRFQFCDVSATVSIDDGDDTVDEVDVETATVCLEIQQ
Nature of the experiment: Leishmania donovani Ubiquitin Activating Enzyme (LdE1). In kind it is functional. The note with it: 30 µM.

For experiment [3], the target named is AMP-activated protein kinase, AMPK (Homo sapiens) (UniProt P54646+O43741+P54619+Q9UGJ0+Q9Y478+Q13131+Q9UGI9). Briefly: AMP-dependent Kinase enzyme assay. An in vitro enzyme assay that detects ADP turnover that is directly proportional to AMPK activity. This uses naive AMPK that is activated during the assay with MK-8722. It is filed as functional. Particulars: 30 µM.

Experiment [4] has as its target Sialic acid-binding Ig-like lectin 9 (Homo sapiens) (UniProt Q9Y336). Briefly: Hs-Siglec9 ALPHAscreen SOP 20170721. The note with it: 10 µM.
The subject of experiment [5] is Trypanosoma cruzi. Briefly: Trypanosoma cruzi phosphomannomutase and mannose-1-phosphate guanylyltransferase assay. In kind it is functional. Particulars: 10 µM.
For experiment [6], the target named is T2, Arginase-2, mitochondrial (Homo sapiens) (UniProt P78540).
T2 sequence (whole entry): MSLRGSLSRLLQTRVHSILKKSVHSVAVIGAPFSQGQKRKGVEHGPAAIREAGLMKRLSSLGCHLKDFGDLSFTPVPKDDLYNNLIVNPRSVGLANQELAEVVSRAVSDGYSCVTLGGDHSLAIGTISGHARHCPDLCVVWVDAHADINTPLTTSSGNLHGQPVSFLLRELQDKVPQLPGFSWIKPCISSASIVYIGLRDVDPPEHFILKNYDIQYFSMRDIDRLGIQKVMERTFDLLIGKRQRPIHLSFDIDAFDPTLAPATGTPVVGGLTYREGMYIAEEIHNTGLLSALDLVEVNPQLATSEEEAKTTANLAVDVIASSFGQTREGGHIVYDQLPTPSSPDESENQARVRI
Nature of the experiment: in vitro enzyme assay to detect the production of urea directly proportional to the activity of Arginase II. Also: in the data most compounds retested in dose-response had high values. It is filed as functional. Particulars: 33.3 µM.

Experiment [7] concerns the target T3, Proteasome subunit beta (Trypanosoma cruzi) (UniProt O96673).
T3 sequence (whole entry): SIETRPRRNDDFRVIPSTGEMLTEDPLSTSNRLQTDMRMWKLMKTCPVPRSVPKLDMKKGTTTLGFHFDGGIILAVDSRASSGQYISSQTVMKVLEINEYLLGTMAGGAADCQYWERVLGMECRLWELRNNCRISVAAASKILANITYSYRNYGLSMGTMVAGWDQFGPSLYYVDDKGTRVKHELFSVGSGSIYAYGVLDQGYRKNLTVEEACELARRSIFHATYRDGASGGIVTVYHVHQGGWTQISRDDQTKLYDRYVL
Briefly: Trypanosoma cruzi proteasome chymotrypsin-like activity (TcProtChymo) assay. Also: in the data most compounds retested in dose-response had high values. It is filed as functional. Particulars: 9.37 µM.

The species named for experiment [8] is Homo sapiens. Nature of the experiment: To identify inhibition of the IFN signalling (Jak-Stat) pathway via expression of an eGFP reporter gene under the control of an IFN-stimulated response element (ISRE) containing MxA promoter. In kind it is functional. The note with it: 30 µM. Background: In a reporter assay the amount or activity of a reporter protein is the signal.

Experiment [9] addresses T4, Tyrosyl-tRNA synthetase, putative (Trypanosoma cruzi (strain CL Brener)) (UniProt Q4DSP6).
T4 sequence (whole entry): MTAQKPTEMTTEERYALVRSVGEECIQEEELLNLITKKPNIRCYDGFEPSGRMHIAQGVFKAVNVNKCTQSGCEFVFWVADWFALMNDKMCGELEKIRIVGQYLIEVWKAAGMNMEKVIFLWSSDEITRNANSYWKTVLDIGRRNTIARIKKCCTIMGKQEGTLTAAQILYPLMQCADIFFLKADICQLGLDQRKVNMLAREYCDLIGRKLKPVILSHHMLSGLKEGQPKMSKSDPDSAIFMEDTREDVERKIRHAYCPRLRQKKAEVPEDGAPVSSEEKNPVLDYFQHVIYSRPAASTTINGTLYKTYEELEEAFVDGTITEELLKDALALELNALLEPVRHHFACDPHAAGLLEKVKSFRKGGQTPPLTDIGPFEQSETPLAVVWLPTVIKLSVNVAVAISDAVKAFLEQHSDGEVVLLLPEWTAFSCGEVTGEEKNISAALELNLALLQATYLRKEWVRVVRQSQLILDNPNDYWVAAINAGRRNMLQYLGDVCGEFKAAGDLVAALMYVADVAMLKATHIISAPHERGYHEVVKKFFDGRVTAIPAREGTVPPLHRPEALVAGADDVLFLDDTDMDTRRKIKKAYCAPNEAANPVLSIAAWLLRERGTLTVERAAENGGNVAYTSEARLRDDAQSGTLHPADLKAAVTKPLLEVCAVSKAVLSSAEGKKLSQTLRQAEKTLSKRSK
Nature of the experiment: Trypanosoma cruzi tyrosyl tRNA synthetase (TcYRS) _High Tyrosine SOP. Also: in the data most compounds retested in dose-response had high values. It is filed as functional. Particulars: 30 µM.

Experiment [10] has as its target T4, Tyrosyl-tRNA synthetase, putative (Trypanosoma cruzi (strain CL Brener)). Nature of the experiment: Trypanosoma cruzi tyrosyl tRNA synthetase (TcYRS) SOP. It is filed as functional. The note with it: 30 µM.
For experiment [11], the target named is Chromo domain-containing protein 1 (Saccharomyces cerevisiae (strain ATCC 204508 / S288c) (Baker's yeast)) (UniProt P32657). Briefly: ScCHD-1 Enzyme Inhibition Assay. Also: in the data most compounds retested in dose-response had high values. It is filed as functional. The note with it: 30 µM.
Chain of Chromo domain-containing protein 1 (Saccharomyces cerevisiae (strain ATCC 204508 / S288c) (Baker's yeast)) (P32657 whole entry, the tested form may be a part): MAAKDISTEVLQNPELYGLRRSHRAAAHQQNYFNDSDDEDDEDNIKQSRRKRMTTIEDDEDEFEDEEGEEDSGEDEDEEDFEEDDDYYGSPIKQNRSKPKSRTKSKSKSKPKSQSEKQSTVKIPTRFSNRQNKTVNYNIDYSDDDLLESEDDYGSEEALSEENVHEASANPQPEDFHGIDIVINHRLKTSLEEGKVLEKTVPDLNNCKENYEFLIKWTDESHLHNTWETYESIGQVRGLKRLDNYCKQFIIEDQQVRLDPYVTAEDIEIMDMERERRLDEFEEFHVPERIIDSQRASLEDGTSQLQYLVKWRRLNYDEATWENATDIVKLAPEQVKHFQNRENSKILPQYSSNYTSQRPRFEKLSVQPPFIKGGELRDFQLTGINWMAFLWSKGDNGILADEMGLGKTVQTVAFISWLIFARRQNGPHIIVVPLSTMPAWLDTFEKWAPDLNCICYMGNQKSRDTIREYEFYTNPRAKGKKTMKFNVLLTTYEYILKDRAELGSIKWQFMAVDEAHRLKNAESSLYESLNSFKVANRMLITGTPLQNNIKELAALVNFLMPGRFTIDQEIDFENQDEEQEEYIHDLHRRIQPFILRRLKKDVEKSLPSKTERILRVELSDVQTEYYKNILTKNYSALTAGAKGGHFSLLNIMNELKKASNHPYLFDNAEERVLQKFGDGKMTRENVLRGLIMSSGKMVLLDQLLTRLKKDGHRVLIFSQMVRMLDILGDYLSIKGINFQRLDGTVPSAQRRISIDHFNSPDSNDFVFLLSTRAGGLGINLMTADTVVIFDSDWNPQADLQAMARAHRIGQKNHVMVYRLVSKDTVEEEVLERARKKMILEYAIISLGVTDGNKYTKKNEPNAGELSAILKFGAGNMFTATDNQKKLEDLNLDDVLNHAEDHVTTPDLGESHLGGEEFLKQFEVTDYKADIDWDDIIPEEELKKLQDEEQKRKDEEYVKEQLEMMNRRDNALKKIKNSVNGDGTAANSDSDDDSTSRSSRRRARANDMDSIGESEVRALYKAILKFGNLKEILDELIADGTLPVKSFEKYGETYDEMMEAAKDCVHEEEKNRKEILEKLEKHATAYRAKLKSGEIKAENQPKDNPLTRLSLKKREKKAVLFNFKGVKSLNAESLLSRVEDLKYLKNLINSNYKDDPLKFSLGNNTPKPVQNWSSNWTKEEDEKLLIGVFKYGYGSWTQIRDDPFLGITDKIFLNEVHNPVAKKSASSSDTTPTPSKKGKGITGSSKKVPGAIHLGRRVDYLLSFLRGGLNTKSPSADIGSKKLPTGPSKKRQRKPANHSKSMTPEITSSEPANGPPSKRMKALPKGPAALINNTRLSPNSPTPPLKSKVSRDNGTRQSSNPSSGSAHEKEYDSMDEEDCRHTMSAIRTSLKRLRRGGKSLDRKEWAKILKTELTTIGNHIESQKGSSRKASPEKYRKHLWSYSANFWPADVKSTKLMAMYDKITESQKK

SMILES strings stand for the structures. For some of these results: Measured potencies and affinities stand elsewhere.

Chain of Sialic acid-binding Ig-like lectin 9 (Homo sapiens) (Q9Y336 whole entry): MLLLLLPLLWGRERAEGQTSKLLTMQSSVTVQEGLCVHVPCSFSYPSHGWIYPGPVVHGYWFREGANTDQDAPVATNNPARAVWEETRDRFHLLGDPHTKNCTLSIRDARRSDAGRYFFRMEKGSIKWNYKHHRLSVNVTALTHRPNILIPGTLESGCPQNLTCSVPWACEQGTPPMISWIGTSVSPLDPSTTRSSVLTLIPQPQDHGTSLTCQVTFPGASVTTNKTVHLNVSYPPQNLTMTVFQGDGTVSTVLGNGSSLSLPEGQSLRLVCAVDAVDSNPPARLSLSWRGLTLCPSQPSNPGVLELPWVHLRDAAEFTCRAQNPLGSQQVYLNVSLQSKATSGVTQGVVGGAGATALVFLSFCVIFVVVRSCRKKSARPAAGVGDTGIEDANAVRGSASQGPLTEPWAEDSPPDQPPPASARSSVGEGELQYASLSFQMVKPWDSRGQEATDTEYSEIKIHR
Chain of Protein translocase subunit SecA (Escherichia coli (strain K12)) (P10408 whole entry): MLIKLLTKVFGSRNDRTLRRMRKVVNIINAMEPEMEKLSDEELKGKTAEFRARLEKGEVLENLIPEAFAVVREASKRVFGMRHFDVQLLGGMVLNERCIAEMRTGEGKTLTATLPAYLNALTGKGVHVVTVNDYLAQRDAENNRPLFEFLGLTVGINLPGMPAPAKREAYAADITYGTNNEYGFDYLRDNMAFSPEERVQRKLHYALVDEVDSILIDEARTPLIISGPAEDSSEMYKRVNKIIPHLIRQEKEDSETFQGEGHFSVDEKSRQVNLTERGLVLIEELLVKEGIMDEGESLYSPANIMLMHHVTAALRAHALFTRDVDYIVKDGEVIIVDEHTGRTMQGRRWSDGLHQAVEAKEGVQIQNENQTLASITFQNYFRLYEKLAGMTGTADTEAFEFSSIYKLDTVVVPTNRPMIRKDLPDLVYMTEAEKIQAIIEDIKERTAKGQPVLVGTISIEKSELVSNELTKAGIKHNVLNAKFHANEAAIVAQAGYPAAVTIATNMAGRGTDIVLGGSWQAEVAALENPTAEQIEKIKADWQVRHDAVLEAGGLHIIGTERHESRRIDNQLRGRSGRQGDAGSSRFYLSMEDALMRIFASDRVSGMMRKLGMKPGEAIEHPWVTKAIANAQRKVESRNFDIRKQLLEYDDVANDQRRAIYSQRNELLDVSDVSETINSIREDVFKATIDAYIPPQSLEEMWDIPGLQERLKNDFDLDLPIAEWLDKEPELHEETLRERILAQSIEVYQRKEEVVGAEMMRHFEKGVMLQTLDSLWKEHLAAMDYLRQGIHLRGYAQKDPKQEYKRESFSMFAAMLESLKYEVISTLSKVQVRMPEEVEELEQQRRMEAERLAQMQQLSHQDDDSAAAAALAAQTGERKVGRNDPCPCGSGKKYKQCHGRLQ

For `COc1c(CNC2CCCc3ccccc32)c(C(C)C)nn1C` (stereo not drawn), the Percent Effect in [1] is -5.37%; in experiment [2] it was 21.6%; in experiment [3], -16.6%; in experiment [4] it was 17.5%; in experiment [5], 7.71%; in experiment [6], -5.73%. Moreover, the Percent Effect was 3.59% in experiment [7]; 6.78% in [8]; 4.95% in experiment [9]; 18.3% in [10]; -4.82% in [11].
Regarding `CCn1ccnc1CN1CCN(C(C)C(=O)N2CCC(C)CC2)CC1` (stereo not drawn), the Percent Effect in experiment [1] is -2.02%; in experiment [2] it was 2.7%; in experiment [3] it was -8.85%; in [4] it was 9.21%; in experiment [5], 2.88%; in experiment [6] it was -3.14%. The Percent Effect in [7] was 15.4%; in experiment [8] it was 11%; in [9], 3.96%; in [10], 11%; in experiment [11], -4.46%.
`Fc1ccc(CN2CC[C@H]3O[C@@H](COCC4CCOCC4)CC[C@H]32)cc1`: the Percent Effect in [1] was -5.06%; in [2], 5.33%; in [3], 10.6%; in [4] it was -6.01%; in [5], -7.48%; in experiment [6], -0.233%. In addition, the Percent Effect was 3.08% in [7]; 17.6% in experiment [8]; -1.06% in experiment [9]; -1.28% in [10]; -7.73% in [11].
For `Cc1cnn(CC2CN(CC(=O)Nc3sccc3C#N)CCO2)c1` (stereo not drawn), the Percent Effect was -4.12% in [1]; 7.89% in experiment [2]; 0.0642% in experiment [3]; 13% in experiment [4]; 0.564% in experiment [5]; 5.75% in [6]. In addition, the Percent Effect in experiment [7] is 3.17%; in experiment [8], 18.2%; in experiment [9], 4.41%; in experiment [10] it was 7.32%; in experiment [11], -1.67%.
`Cc1noc(C)c1CN1CC2(CCN(C(=O)c3cscn3)CC2)CC1=O`: the Percent Effect was -5.65% in experiment [1]; 10.4% in experiment [2]; 0.445% in [3]; 16.6% in experiment [4]; 5.01% in experiment [5]; -5.52% in experiment [6]. In addition, the Percent Effect in experiment [7] was 14.1%; in experiment [8], 0.0432%; in experiment [9], 6.45%; in experiment [10], 11.1%; in experiment [11], -2.57%.
`CN(CC(=O)NCc1ccccn1)CC1CCCN1c1cccnn1` (stereo not drawn): the Percent Effect in [1] is -1.59%; in [2], -5.41%; in experiment [3], -4.72%; in experiment [4], -0.887%; in experiment [5], -2.15%; in [6], -3.75%. Moreover, the Percent Effect in experiment [7] is 27.8%; in experiment [8] it was 3.47%; in [9] it was 8.91%; in experiment [10], 1.22%; in experiment [11] it was -0.357%.
In the case of `COC(=O)c1ccc(N2CCN(C(=O)c3ccncc3)C(C)C2)cc1` (stereo not drawn), the Percent Effect in experiment [1] was -4.64%; in experiment [2], 20.2%; in [3] it was -9.5%; in experiment [4] it was 4.75%; in experiment [5], 4.63%; in [6], -2.66%. The Percent Effect in experiment [7] was 10.1%; in [8] it was 20.8%; in [9], 8.37%; in experiment [10], 24.1%; in experiment [11], -9.65%.
Consider `Cc1cc2nc(SCC(=O)N3CCCC3)n(-c3ccccc3)c(=O)c2[nH]1`, for which the Percent Effect in experiment [1] was -2.59%; in experiment [2], 2.63%; in experiment [3], 7.28%; in experiment [4], -3.44%; in experiment [5], -3.02%; in experiment [6] it was 9.47%. For the same compound, the Percent Effect was 19.6% in experiment [7]; -5.99% in experiment [8]; 6.38% in experiment [9]; 2.6% in [10]; -5.49% in experiment [11].

The values are drawn from ChEMBL document CHEMBL3988442, “University of Dundee, Small-Polar-MMV Screening Library” (2021).
